# Assay results as given in PubChem BioAssay (EPA / NIEHS).
# Values joined by “and” are separate entries in the source; they are usually repeats but may differ in a detail not shown here. Equal values may be shown once. Inconclusive results are not listed. Some structures have more than one record in an assay (separate samples or runs), and their calls can disagree. Active and inactive are the calls of the source. The calls were made as follows, unless noted: active = hit-call score of the fitted dose curve at least 0.9, where 1 is the maximum; inconclusive = response in the unintended direction; inactive = score below 0.9.
# How the values were obtained:
# [1] = read-out: Thyroid Hormone Responsive (THRSP), THRSP (gene 7069); test: LTEA_HepaRG_THRSP: Life Technologies and Expression Analysis (LTEA) Assay for Thyroid Hormone Responsive (THRSP) using HepaRG (AID 2283536; active = hit-call score of the fitted dose curve at least 0.9, where 1 is the maximum; inactive = score below 0.9); details: mRNA level, 48 h; actives raise or lower the signal
# Procedure, shortened: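 qRT-PCR read-out (Fluidigm TaqMan), housekeeping-normalized (ACTB/GAPDH/POLR2A). HepaRG, 48 h chemical exposure, 8-pt half-log series from 100 uM in 0.5% DMSO, duplicates. Bidirectional curve fit vs 0.5% DMSO baseline.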
# [2] = read-out: Cellular tumor antigen p53 (Homo sapiens) (UniProt P04637); test: LTEA_HepaRG_TP53: Life Technologies and Expression Analysis (LTEA) Assay for Tumor Protein P53 (TP53) using HepaRG (AID 2283537; active = hit-call score of the fitted dose curve at least 0.9, where 1 is the maximum; inactive = score below 0.9); details: mRNA level, 48 h; actives raise or lower the signal
# Procedure, shortened: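 TP53 transcript measured by qRT-PCR, normalized to three housekeeping genes, after 48 h treatment of human HepaRG cultures with chemicals from 100 uM downward in half-log steps (0.5% DMSO vehicle, serum-free induction medium). Up- or down-regulation fitted against DMSO.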
# [3] = read-out: UDP glucuronosyltransferase (UGT1A1), UGT1A1 (gene 54658); test: LTEA_HepaRG_UGT1A1: Life Technologies and Expression Analysis (LTEA) Assay for UDP glucuronosyltransferase (UGT1A1) using HepaRG (AID 2283538; active = hit-call score of the fitted dose curve at least 0.9, where 1 is the maximum; inactive = score below 0.9); details: mRNA level, 48 h; actives raise or lower the signal
# Procedure, shortened: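 Cells are plated, cultured 48 h, switched to serum-free induction medium, then dosed 48 h at eight concentrations (max 100 uM, 0.5% DMSO). RNA is isolated and UGT1A1 expression measured by qRT-PCR; changes versus DMSO are fitted in both directions.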
# [4] = read-out: UDP glucuronosyltransferase (UGT1A6), UGT1A6 (gene 54578); test: LTEA_HepaRG_UGT1A6: Life Technologies and Expression Analysis (LTEA) Assay for UDP glucuronosyltransferase (UGT1A6) using HepaRG (AID 2283539; active = hit-call score of the fitted dose curve at least 0.9, where 1 is the maximum; inactive = score below 0.9); details: mRNA level, 48 h; actives raise or lower the signal
# Procedure, shortened: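 Expression was quantified by TaqMan qRT-PCR on Fluidigm arrays with ACTB/GAPDH/POLR2A normalization and bidirectional fitting against 0.5% DMSO. HepaRG cells (~100,000/well) were treated in duplicate for 48 h at eight half-log concentrations up to 100 uM in serum-free induction medium.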
# [5] = read-out: X-box binding protein 1 (XBP1), XBP1 (gene 7494); test: LTEA_HepaRG_XBP1: Life Technologies and Expression Analysis (LTEA) Assay for X-box binding protein 1 (XBP1) using HepaRG (AID 2283540; active = hit-call score of the fitted dose curve at least 0.9, where 1 is the maximum; inactive = score below 0.9); details: mRNA level, 48 h; actives raise or lower the signal
# Procedure, shortened: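 XBP1 transcript by qRT-PCR (housekeeping-normalized: ACTB, GAPDH, POLR2A) after 48 h chemical treatment of HepaRG cells, 8-point half-log series topping at 100 uM, vehicle 0.5% DMSO. Gain and loss of signal fitted relative to DMSO.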
# [6] = LTEA_HepaRG_LDH_cytotoxicity: Cytotoxicity Assessment in the Life Technologies and Expression Analysis (LTEA) Assay (AID 2283563);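 as to AC50: LDH activity released into spent culture medium as a marker of cell death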
# Procedure, shortened: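 LDH release into culture medium read after 48 h chemical treatment of HepaRG cells. Duplicate wells, eight-point half-log series topping at 100 uM, 0.5% DMSO vehicle and baseline.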
# [7] = TOX21_p53_BLA_p2_viability: Viability Assessment in the Tox21 HCT-116 p53 Agonism Beta-lactamase Assay, Phase 2 (AID 2283591);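 also: compound exposure lasted 16 h at 37 °C; actives lower the ATP signal meaning cytotoxicity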
# Procedure, shortened: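 HCT116 p53-bla cells, 4000/well, dosed after 5 h plating (217-fold dilution of DMSO stocks) and incubated 16 h at 37C. Viability taken as cellular ATP by CellTiter-Glo luminescence after 30 min RT; signal loss marks cytotoxicity.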
# [8] = target: Cellular tumor antigen p53 (Homo sapiens) (UniProt P04637); test: TOX21_p53_BLA_p2_ratio: Tox21 HCT-116 p53 Agonism Beta-lactamase Assay, Ratio, Phase 2 (AID 2283592)
# Procedure, shortened: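 Read-out is the blue/green (460/530 nm, 405 nm excitation) ratio after 2 h CCF4-AM loading, fitted as gain versus DMSO. Compounds, pinned at 217-fold dilution from DMSO stocks, stayed 16 h on HCT-116 beta-lactamase reporter cells seeded 5 h earlier.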
# [9] = TOX21_p53_BLA_p3_viability: Viability Assessment in the Tox21 HCT-116 p53 Agonism Beta-lactamase Assay, Phase 3 (AID 2283593);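 also: cells exposed to compound for 16 h before reading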
# Procedure, shortened: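 HCT116 cells, 4000/well, dosed 5 h after plating by pin transfer (217-fold dilution from DMSO stock) and incubated 16 h at 37C, 5% CO2. Viability read as ATP luminescence with CellTiter-Glo after 30 min at room temperature.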
# Sequence of Cellular tumor antigen p53 (Homo sapiens) (P04637 whole entry, looked up): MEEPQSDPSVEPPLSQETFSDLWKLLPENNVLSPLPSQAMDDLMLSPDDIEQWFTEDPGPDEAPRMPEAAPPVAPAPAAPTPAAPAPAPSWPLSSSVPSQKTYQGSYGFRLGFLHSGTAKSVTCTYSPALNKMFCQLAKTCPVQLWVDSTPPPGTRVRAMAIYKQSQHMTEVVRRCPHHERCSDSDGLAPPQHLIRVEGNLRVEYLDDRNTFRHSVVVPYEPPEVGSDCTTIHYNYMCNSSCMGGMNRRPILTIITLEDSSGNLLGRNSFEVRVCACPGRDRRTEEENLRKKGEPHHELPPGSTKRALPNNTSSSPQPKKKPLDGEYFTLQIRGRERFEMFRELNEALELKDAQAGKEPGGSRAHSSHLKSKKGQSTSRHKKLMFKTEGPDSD
smiles,measurement,setting,value
CC(C)(C)c1csc(-c2cc3cc(OCc4ccccc4CC(=O)O)ccc3o2)n1,outcome,[1],inactive
same,AC50,[2],82.4 µM (active)
same,AC50,[3],85.5 µM (active)
same,AC50,[4],77.2 µM (active)
same,outcome,[5],inactive
same,AC50,[6],76.6 µM (active)
same,AC50,[7],25.5 µM (active)
same,AC50,[8],36.2 µM (active)
same,AC50,[9],46.1 µM (active)
CC(=O)N1CCN(c2ccc(OC[C@H]3CO[C@](Cn4ccnc4)(c4ccc(Cl)cc4Cl)O3)cc2)CC1,AC50,[1],12.7 µM (active)
same,AC50,[2],90.3 µM (active)
same,AC50,[3],11.6 µM (active)
same,AC50,[4],30.8 µM (active)
same,outcome,[5],inactive
same,AC50,[6],86.9 µM (active)
same,AC50,[7],56.7 µM (active)
same,outcome,[7],inactive
same,outcome,[8],inactive
same,AC50,[9],46.1 µM (active)
same,outcome,[9],inactive
Cc1cn([C@H]2C[C@H](N=[N+]=[N-])[C@@H](CO)O2)c(=O)[nH]c1=O,outcome,[1],inactive
same,outcome,[2],inactive
same,outcome,[3],inactive
same,outcome,[4],inactive
same,outcome,[5],inactive
same,outcome,[6],inactive
same,outcome,[7],inactive
same,outcome,[8],inactive
same,outcome,[9],inactive
CC(C)(C)c1cc(/C=C2\SC(N)=NC2=O)cc(C(C)(C)C)c1O,outcome,[1],inactive
same,outcome,[2],inactive
same,AC50,[3],93.5 µM (active)
same,AC50,[4],22.1 µM (active)
same,outcome,[5],inactive
same,AC50,[6],37.3 µM (active)
same,AC50,[7],77.9 µM (active)
same,AC50,[8],50.7 µM (active)
same,outcome,[9],inactive
CCCCCCCCCCCO,outcome,[1],inactive
same,outcome,[2],inactive
same,outcome,[3],inactive
same,outcome,[4],inactive
same,outcome,[5],inactive
same,outcome,[6],inactive
same,outcome,[7],inactive
same,outcome,[8],inactive
same,outcome,[9],inactive
CCCCCCCCCC(=O)O,outcome,[1],inactive
same,outcome,[2],inactive
same,outcome,[3],inactive
same,outcome,[4],inactive
same,outcome,[5],inactive
same,outcome,[6],inactive
same,outcome,[7],inactive
same,outcome,[8],inactive
same,outcome,[9],inactive
CN(C[C@@H](CC[N+]12CCC(C3CCCCC3)(CC1)CC2)c1ccc(Cl)c(Cl)c1)C(=O)c1cc(C(F)(F)F)cc(C(F)(F)F)c1,AC50,[1],4.72 µM (active)
same,outcome,[2],inactive
same,AC50,[3],6.65 µM (active)
same,AC50,[4],1.66 µM (active)
same,outcome,[5],inactive
same,AC50,[6],26.6 µM (active)
same,AC50,[7],25.9 µM (active)
same,AC50,[8],64.8 µM (active)
same,AC50,[9],58.7 µM (active)
CCCCCCCC[Si](OCC)(OCC)OCC,outcome,[1],inactive
same,outcome,[2],inactive
same,outcome,[3],inactive
same,outcome,[4],inactive
same,outcome,[5],inactive
same,outcome,[6],inactive
same,outcome,[7],inactive
same,outcome,[8],inactive
same,outcome,[9],inactive
O=C1c2ccccc2C(=O)N1CCc1noc(-c2ccc(CN3CCCCCC3)s2)n1,outcome,[1],inactive
same,outcome,[2],inactive
same,AC50,[3],17.8 µM (active)
same,outcome,[4],inactive
same,outcome,[5],inactive
same,outcome,[6],inactive
same,outcome,[7],inactive
same,outcome,[8],inactive
same,outcome,[9],inactive
O=C(O)c1ccccc1C(=O)OCc1ccccc1,outcome,[1],inactive
same,outcome,[2],inactive
same,AC50,[3],24.3 µM (active)
same,outcome,[4],inactive
same,outcome,[5],inactive
same,outcome,[7],inactive
same,outcome,[8],inactive
same,outcome,[9],inactive
CC1(C)NC(=O)N(c2ccc([N+](=O)[O-])c(C(F)(F)F)c2)C1=O,outcome,[1],inactive
same,AC50,[2],78.2 µM (active)
same,outcome,[3],inactive
same,outcome,[4],inactive
same,outcome,[5],inactive
same,outcome,[6],inactive
same,outcome,[7],inactive
same,outcome,[8],inactive
same,outcome,[9],inactive
CCCCCCCCCCCCO,outcome,[1],inactive
same,outcome,[2],inactive
same,outcome,[3],inactive
same,outcome,[4],inactive
same,outcome,[5],inactive
same,outcome,[6],inactive
same,outcome,[7],inactive
same,outcome,[8],inactive
same,outcome,[9],inactive
CCCOC(=O)c1cc(O)c(O)c(O)c1,outcome,[1],inactive
same,outcome,[2],inactive
same,AC50,[3],1.73 µM (active)
same,outcome,[4],inactive
same,outcome,[5],inactive
same,outcome,[6],inactive
same,outcome,[7],inactive
same,outcome,[8],inactive
same,outcome,[9],inactive
CCCCCCCCCCCC[N+](C)(C)C,outcome,[1],inactive
same,AC50,[2],81.9 µM (active)
same,AC50,[3],88.3 µM (active)
same,AC50,[4],89.9 µM (active)
same,outcome,[5],inactive
same,AC50,[6],90.4 µM (active)
same,AC50,[7],85.2 µM (active) and 79.6 µM (active) and 73.5 µM (active)
same,AC50,[8],14.7 µM (active) and 14.2 µM (active) and 14.1 µM (active)
same,AC50,[9],85.3 µM (active)
same,outcome,[9],inactive
O=CCCCC=O,outcome,[1],inactive
same,outcome,[2],inactive
same,outcome,[3],inactive
same,outcome,[4],inactive
same,outcome,[5],inactive
same,outcome,[6],inactive
same,outcome,[7],inactive
same,outcome,[8],inactive
same,AC50,[9],83.5 µM (active) and 84.6 µM (active)
same,outcome,[9],inactive
O=c1[nH]sc2ccccc12,outcome,[1],inactive
same,outcome,[2],inactive
same,outcome,[3],inactive
same,outcome,[4],inactive
same,outcome,[5],inactive
same,outcome,[6],inactive
same,outcome,[7],inactive
same,outcome,[8],inactive
same,outcome,[9],inactive
O=C(O)c1ccccc1-n1cc(C(=O)O)c(=O)c2cc(Nc3c(F)cc(F)cc3Cl)c(Cl)cc21,outcome,[1],inactive
same,outcome,[2],inactive
same,outcome,[3],inactive
same,AC50,[4],0.0904 µM (active)
same,outcome,[5],inactive
same,outcome,[6],inactive
same,outcome,[8],inactive
CCN(CC)C(=O)c1cc(S(=O)(=O)Cc2ccccc2)c(N2CCC(c3ccccc3)CC2)cc1N(CC)CCN(C)C,AC50,[1],6.01 µM (active)
same,AC50,[2],30.7 µM (active)
same,AC50,[3],19 µM (active)
same,AC50,[4],30 µM (active)
same,AC50,[5],28.8 µM (active)
same,AC50,[6],31.1 µM (active)
same,AC50,[7],29.4 µM (active) and 33.5 µM (active)
same,outcome,[8],inactive
same,AC50,[9],30.3 µM (active)
same,outcome,[9],inactive
Cc1oc2c(NC(=O)c3c(Cl)cccc3Cl)cccc2c1C(C)(C)O,AC50,[1],86.8 µM (active)
same,AC50,[2],82.1 µM (active)
same,AC50,[3],50 µM (active)
same,AC50,[4],46.9 µM (active)
same,AC50,[5],11.3 µM (active)
same,outcome,[7],inactive
same,outcome,[8],inactive
same,outcome,[9],inactive
CCCC(=O)OCCC(C)C,outcome,[1],inactive
same,outcome,[2],inactive
same,outcome,[3],inactive
same,outcome,[4],inactive
same,outcome,[5],inactive
same,outcome,[6],inactive
same,outcome,[8],inactive
